Test results published in ChEMBL document CHEMBL3988442, “University of Dundee, Small-Polar-MMV Screening Library” (2021).
For some of these results: Results with a measured potency or affinity are listed apart.

How the values were obtained:
Set-up in all cases: scale not given: direction of the effect not stated beside the values
[1] = target: Protein translocase subunit SecA (Escherichia coli (strain K12)) (UniProt P10408); experiment: Assay to Identify E. coli SecA ATPase Inhibitors; type: functional; settings: 30 µM
[2] = target: T1, Ubiquitin-activating enzyme e1, putative (Leishmania donovani (strain BPK282A1)) (UniProt E9BSI1); experiment: Leishmania donovani Ubiquitin Activating Enzyme (LdE1); type: functional; settings: 30 µM
T1 sequence (whole entry): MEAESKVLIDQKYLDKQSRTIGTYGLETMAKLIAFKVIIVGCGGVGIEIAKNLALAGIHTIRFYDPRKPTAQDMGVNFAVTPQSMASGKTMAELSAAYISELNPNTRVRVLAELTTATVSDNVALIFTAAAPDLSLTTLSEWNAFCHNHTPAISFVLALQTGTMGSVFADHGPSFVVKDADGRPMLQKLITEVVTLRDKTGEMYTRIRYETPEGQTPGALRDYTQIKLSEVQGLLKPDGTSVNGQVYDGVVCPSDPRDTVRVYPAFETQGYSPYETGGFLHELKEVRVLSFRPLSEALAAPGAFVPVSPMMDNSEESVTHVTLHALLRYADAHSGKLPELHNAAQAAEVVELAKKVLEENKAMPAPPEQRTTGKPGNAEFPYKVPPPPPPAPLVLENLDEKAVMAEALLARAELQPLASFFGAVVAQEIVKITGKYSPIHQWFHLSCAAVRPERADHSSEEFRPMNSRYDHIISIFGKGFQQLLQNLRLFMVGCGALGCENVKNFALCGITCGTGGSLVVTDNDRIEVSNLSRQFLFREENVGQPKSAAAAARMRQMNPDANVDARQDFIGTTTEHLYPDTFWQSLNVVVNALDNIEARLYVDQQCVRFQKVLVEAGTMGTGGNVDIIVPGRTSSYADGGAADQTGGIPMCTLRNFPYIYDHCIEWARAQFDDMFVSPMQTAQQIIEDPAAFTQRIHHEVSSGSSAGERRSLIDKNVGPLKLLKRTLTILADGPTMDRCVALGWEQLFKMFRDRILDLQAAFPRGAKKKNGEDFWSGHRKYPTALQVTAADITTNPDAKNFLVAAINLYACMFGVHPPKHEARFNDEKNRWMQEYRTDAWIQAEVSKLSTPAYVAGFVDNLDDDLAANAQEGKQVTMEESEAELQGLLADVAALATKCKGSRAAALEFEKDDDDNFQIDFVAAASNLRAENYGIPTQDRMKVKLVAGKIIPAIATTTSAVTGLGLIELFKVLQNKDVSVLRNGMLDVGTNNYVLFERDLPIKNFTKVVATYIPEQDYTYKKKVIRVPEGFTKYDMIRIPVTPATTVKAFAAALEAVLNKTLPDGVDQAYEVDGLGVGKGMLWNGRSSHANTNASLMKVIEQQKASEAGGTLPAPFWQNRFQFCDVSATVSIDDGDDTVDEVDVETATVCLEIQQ

[3] = target: AMP-activated protein kinase, AMPK (Homo sapiens) (UniProt P54646+O43741+P54619+Q9UGJ0+Q9Y478+Q13131+Q9UGI9); experiment: AMP-dependent Kinase enzyme assay. An in vitro enzyme assay that detects ADP turnover that is directly proportional to AMPK activity. This uses naive AMPK that is activated during the assay with MK-8722; type: functional; settings: 30 µM
[4] = target: Sialic acid-binding Ig-like lectin 9 (Homo sapiens) (UniProt Q9Y336); experiment: Hs-Siglec9 ALPHAscreen SOP 20170721; settings: 10 µM
Trypanosoma cruzi = experiment: Trypanosoma cruzi phosphomannomutase and mannose-1-phosphate guanylyltransferase assay; type: functional; settings: 10 µM
[5] = target: T2, Arginase-2, mitochondrial (Homo sapiens) (UniProt P78540); experiment: in vitro enzyme assay to detect the production of urea directly proportional to the activity of Arginase II; type: functional; settings: 33.3 µM; further: in the data most compounds retested in dose-response had high values
T2 sequence (whole entry): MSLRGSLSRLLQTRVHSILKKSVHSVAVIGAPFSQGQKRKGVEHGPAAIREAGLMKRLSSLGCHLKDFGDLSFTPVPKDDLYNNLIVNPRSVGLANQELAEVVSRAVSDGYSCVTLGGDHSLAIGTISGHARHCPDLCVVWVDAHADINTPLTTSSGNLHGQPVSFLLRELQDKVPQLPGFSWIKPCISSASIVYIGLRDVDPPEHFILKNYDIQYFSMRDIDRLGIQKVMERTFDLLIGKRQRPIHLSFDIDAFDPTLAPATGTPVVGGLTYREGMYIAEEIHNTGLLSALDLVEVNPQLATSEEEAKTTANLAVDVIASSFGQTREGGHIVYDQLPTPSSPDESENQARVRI

[6] = target: T3, Proteasome subunit beta (Trypanosoma cruzi) (UniProt O96673); experiment: Trypanosoma cruzi proteasome chymotrypsin-like activity (TcProtChymo) assay.; further: in the data most compounds retested in dose-response had high values; type: functional; settings: 9.37 µM
T3 sequence (whole entry): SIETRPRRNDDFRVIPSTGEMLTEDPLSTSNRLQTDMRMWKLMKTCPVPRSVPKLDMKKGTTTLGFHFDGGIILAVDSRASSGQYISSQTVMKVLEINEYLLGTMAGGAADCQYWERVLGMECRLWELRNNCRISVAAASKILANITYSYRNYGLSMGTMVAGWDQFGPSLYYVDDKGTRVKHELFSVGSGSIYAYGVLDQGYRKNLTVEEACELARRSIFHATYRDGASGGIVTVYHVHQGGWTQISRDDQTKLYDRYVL

Homo sapiens = species: Homo sapiens; experiment: To identify inhibition of the IFN signalling (Jak-Stat) pathway via expression of an eGFP reporter gene under the control of an IFN-stimulated response element (ISRE) containing MxA promoter.; type: functional; settings: 30 µM
[7] = target: T4, Tyrosyl-tRNA synthetase, putative (Trypanosoma cruzi (strain CL Brener)) (UniProt Q4DSP6); experiment: Trypanosoma cruzi tyrosyl tRNA synthetase (TcYRS) _High Tyrosine SOP; type: functional; settings: 30 µM; further: in the data most compounds retested in dose-response had high values
T4 sequence (whole entry): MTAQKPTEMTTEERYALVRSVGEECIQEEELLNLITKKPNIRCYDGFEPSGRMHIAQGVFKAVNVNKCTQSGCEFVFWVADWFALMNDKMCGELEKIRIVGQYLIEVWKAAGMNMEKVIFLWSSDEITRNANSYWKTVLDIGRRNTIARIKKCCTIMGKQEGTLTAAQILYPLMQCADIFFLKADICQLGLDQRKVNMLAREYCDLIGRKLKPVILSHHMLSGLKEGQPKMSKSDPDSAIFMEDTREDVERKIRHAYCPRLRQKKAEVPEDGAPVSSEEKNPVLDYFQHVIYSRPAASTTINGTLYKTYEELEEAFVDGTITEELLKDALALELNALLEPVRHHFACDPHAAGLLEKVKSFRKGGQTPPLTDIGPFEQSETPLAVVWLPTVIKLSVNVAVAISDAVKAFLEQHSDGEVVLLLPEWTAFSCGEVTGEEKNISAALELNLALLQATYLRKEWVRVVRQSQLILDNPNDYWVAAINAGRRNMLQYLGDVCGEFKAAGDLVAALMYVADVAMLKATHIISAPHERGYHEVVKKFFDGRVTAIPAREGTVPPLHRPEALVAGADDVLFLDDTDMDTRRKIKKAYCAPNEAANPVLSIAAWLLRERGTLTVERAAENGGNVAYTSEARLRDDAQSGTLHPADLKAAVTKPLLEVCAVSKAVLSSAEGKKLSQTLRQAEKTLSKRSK

[8] = target: T4, Tyrosyl-tRNA synthetase, putative (Trypanosoma cruzi (strain CL Brener)); experiment: Trypanosoma cruzi tyrosyl tRNA synthetase (TcYRS) SOP; type: functional; settings: 30 µM
[9] = target: Chromo domain-containing protein 1 (Saccharomyces cerevisiae (strain ATCC 204508 / S288c) (Baker's yeast)) (UniProt P32657); experiment: ScCHD-1 Enzyme Inhibition Assay; type: functional; settings: 30 µM; further: in the data most compounds retested in dose-response had high values
Sequence of Chromo domain-containing protein 1 (Saccharomyces cerevisiae (strain ATCC 204508 / S288c) (Baker's yeast)) (P32657 whole entry, the tested form may be a part): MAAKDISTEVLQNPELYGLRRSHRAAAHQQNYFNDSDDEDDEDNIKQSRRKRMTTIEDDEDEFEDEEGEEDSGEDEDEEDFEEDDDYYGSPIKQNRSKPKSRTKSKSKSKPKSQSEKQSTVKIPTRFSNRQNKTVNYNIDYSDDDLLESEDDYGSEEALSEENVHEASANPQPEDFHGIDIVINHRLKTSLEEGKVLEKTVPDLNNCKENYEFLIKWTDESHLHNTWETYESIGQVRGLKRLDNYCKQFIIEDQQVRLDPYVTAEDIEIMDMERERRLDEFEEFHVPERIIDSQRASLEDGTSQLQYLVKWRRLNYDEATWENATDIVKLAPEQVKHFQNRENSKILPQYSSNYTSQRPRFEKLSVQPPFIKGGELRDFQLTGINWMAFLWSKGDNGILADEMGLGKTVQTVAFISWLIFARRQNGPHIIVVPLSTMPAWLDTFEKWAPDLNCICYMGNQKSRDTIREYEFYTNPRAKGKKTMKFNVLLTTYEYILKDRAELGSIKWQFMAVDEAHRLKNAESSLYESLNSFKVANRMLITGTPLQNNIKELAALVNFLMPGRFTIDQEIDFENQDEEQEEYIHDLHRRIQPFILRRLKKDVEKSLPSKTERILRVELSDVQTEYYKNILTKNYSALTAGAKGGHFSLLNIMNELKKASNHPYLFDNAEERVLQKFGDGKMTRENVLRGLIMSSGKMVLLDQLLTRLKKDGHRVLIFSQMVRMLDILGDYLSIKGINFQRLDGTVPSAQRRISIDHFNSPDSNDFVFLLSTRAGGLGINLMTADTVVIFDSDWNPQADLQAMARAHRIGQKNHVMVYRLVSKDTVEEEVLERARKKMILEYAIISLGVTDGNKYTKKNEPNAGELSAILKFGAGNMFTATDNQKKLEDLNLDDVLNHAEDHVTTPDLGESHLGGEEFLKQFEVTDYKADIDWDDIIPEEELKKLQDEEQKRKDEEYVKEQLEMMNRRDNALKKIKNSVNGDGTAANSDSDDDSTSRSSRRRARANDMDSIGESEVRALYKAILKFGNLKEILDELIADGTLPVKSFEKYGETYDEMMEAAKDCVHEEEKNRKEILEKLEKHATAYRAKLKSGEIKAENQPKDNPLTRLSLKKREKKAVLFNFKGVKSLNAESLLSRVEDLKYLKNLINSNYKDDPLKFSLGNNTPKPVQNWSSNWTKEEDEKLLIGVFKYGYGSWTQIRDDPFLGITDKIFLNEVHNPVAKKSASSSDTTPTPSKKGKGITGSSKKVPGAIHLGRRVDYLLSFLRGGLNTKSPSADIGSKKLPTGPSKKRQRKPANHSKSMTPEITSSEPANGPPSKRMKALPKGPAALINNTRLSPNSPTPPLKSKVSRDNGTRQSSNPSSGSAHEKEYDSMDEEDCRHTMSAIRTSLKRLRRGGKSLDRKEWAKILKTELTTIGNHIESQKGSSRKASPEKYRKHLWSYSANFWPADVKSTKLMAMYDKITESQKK

Sequence of Sialic acid-binding Ig-like lectin 9 (Homo sapiens) (Q9Y336 whole entry): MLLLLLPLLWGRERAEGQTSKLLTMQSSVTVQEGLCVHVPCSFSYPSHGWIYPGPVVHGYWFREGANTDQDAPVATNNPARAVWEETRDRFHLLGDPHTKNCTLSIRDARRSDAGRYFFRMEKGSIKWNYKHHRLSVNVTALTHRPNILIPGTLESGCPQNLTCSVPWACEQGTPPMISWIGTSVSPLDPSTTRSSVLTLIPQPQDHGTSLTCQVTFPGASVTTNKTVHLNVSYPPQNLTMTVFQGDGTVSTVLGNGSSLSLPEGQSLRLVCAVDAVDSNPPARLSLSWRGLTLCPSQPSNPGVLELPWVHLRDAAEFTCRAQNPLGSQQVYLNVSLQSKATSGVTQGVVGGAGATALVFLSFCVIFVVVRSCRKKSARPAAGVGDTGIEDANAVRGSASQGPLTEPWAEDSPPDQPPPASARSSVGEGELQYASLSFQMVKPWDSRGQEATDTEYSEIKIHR
Sequence of Protein translocase subunit SecA (Escherichia coli (strain K12)) (P10408 whole entry): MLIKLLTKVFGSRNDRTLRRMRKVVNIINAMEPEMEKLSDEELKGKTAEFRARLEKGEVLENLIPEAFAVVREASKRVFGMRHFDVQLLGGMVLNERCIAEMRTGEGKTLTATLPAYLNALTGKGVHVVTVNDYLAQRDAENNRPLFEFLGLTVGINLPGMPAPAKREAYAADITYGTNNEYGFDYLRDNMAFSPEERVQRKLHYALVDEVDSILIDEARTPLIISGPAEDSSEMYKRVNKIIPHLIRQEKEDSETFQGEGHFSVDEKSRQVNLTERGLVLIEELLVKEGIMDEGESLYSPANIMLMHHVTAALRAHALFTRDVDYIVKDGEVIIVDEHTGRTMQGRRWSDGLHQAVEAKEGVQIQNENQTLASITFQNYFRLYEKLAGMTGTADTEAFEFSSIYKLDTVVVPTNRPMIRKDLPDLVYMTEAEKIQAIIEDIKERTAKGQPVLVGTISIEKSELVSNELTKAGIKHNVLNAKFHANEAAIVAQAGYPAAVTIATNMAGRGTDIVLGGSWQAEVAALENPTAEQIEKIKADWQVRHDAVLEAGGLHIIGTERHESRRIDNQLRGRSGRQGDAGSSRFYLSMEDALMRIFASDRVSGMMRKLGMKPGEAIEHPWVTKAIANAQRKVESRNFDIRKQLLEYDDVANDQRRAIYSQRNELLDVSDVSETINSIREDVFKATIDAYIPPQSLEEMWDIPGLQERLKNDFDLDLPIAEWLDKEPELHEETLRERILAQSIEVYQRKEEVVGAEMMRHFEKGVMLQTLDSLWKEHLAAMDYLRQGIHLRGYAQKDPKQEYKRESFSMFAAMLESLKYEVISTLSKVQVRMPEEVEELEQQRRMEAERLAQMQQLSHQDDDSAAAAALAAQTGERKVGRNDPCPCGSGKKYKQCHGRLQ

SMILES: c1cncc(COCC2CN(Cc3ccco3)Cc3ccnn3C2)c1 (stereo unspecified)
- Percent Effect [1]: -3%
- Percent Effect [2]: 13.5%
- Percent Effect [3]: -6.55%
- Percent Effect [4]: 4.29%
- Percent Effect (Trypanosoma cruzi): -0.0978%
- Percent Effect [5]: 6.2%
- Percent Effect [6]: 5.06%
- Percent Effect (Homo sapiens): 9.51%
- Percent Effect [7]: 7.53%
- Percent Effect [8]: 13.6%
- Percent Effect [9]: -2.33%

SMILES: CC(C)C(=O)NC1CCN(Cc2cccc3c2OCCO3)CC1
- Percent Effect [1]: -2.08%
- Percent Effect [2]: -1.27%
- Percent Effect [3]: 4.8%
- Percent Effect [4]: 0.497%
- Percent Effect (Trypanosoma cruzi): -2.36%
- Percent Effect [5]: 3.66%
- Percent Effect [6]: -2.06%
- Percent Effect (Homo sapiens): 17.1%
- Percent Effect [7]: 2.08%
- Percent Effect [8]: -2.53%
- Percent Effect [9]: -21.1%

SMILES: Cc1cnn(C2CCCN(C(=O)CCc3nccs3)C2)c1 (stereo unspecified)
- Percent Effect [1]: -2.71%
- Percent Effect [2]: 16.2%
- Percent Effect [3]: -1.11%
- Percent Effect [4]: 0.709%
- Percent Effect (Trypanosoma cruzi): -8.4%
- Percent Effect [5]: 1.2%
- Percent Effect [6]: 17.3%
- Percent Effect (Homo sapiens): 16.1%
- Percent Effect [7]: 2.46%
- Percent Effect [8]: 3.7%
- Percent Effect [9]: -3.34%

SMILES: O=C(Cc1ccc2c(c1)OCCO2)N1CCCC(n2ccnc2)C1 (stereo unspecified)
- Percent Effect [1]: -8.71%
- Percent Effect [2]: 5.2%
- Percent Effect [3]: -7.38%
- Percent Effect [4]: -6.56%
- Percent Effect (Trypanosoma cruzi): 10.7%
- Percent Effect [5]: -3.58%
- Percent Effect [6]: 4.77%
- Percent Effect (Homo sapiens): 2.67%
- Percent Effect [7]: 1.91%
- Percent Effect [8]: 11.8%
- Percent Effect [9]: -24.2%

SMILES: CCOCCn1nc(C)cc1C(=O)N1CCN(C(C)C)C(CC)C1 (stereo unspecified)
- Percent Effect [1]: -4.36%
- Percent Effect [2]: 2.7%
- Percent Effect [3]: -2.68%
- Percent Effect [4]: 4.47%
- Percent Effect (Trypanosoma cruzi): 6.56%
- Percent Effect [5]: -1.43%
- Percent Effect [6]: 10.9%
- Percent Effect (Homo sapiens): 10.2%
- Percent Effect [7]: 3.7%
- Percent Effect [8]: 12.2%
- Percent Effect [9]: -1.83%

SMILES: COCCCN1CCC(NC(=O)C(C)C)CC1
- Percent Effect [1]: -6.61%
- Percent Effect [2]: -2.74%
- Percent Effect [3]: -0.488%
- Percent Effect [4]: -2.06%
- Percent Effect (Trypanosoma cruzi): -5.16%
- Percent Effect [5]: -2%
- Percent Effect [6]: 6.76%
- Percent Effect (Homo sapiens): 24.5%
- Percent Effect [7]: 0%
- Percent Effect [8]: -1.24%
- Percent Effect [9]: -2.64%

SMILES: COc1cccc(CN(C)C(=O)Nc2ccc3c(c2)OCCO3)c1
- Percent Effect [1]: -0.723%
- Percent Effect [2]: 18.4%
- Percent Effect [3]: -0.168%
- Percent Effect [4]: -10.2%
- Percent Effect (Trypanosoma cruzi): 0.0974%
- Percent Effect [5]: 2.37%
- Percent Effect [6]: 26.6%
- Percent Effect (Homo sapiens): 22.9%
- Percent Effect [7]: 1.06%
- Percent Effect [8]: 10.4%
- Percent Effect [9]: -8.52%

SMILES: CCc1n[nH]c(C2CN(CCc3cccs3)CCO2)n1 (stereo unspecified)
- Percent Effect [1]: -7.68%
- Percent Effect [2]: 11.4%
- Percent Effect [3]: -4.38%
- Percent Effect [4]: -6.28%
- Percent Effect (Trypanosoma cruzi): 3.38%
- Percent Effect [5]: -1.94%
- Percent Effect [6]: 8.06%
- Percent Effect (Homo sapiens): -6.82%
- Percent Effect [7]: 2.08%
- Percent Effect [8]: 17.7%
- Percent Effect [9]: -43.9%

SMILES: CCCc1nc(CN2CCOC(CNc3cccnn3)C2)cs1 (stereo unspecified)
- Percent Effect [1]: -3.31%
- Percent Effect [2]: 2.7%
- Percent Effect [3]: -3.87%
- Percent Effect [4]: 5.09%
- Percent Effect (Trypanosoma cruzi): -0.849%
- Percent Effect [5]: -5.61%
- Percent Effect [6]: 10.3%
- Percent Effect (Homo sapiens): 7.16%
- Percent Effect [7]: 14.3%
- Percent Effect [8]: 30.9%
- Percent Effect [9]: -7.47%

SMILES: CN(Cc1ccsc1)C(=O)CS(=O)(=O)Cc1ccc(Cl)c(Cl)c1
- Percent Effect [1]: -1.27%
- Percent Effect [2]: -5.2%
- Percent Effect [3]: 10.5%
- Percent Effect [4]: -5.21%
- Percent Effect (Trypanosoma cruzi): 7.15%
- Percent Effect [5]: 0.21%
- Percent Effect [6]: 15.6%
- Percent Effect (Homo sapiens): 7.44%
- Percent Effect [7]: -13.3%
- Percent Effect [8]: 0%
- Percent Effect [9]: -13.1%

SMILES: CCn1cc(CN2CCCN(C(=O)CCc3ccncc3)CC2)cn1
- Percent Effect [1]: -3.49%
- Percent Effect [2]: 26%
- Percent Effect [3]: -14.6%
- Percent Effect [4]: 4.57%
- Percent Effect (Trypanosoma cruzi): 1.87%
- Percent Effect [5]: -0.712%
- Percent Effect [6]: 5.91%
- Percent Effect (Homo sapiens): 23.6%
- Percent Effect [7]: 8.74%
- Percent Effect [8]: 14.6%
- Percent Effect [9]: -7.66%
